{"source": "PubChem BioAssay AID504332", "about": "(National Center for Advancing Translational Sciences (NCATS), 2011)", "note": "Several values for one entry are separate records, joined by “and”; a condition that tells them apart may be missing. Equal values may be shown once. In all, about 350,000 compounds went through this assay and about 31,000 (8.9%) were called active. Entries that show only a call come without a potency. About 15% were inconclusive and are not listed. The call rests on the fitted dose curve; in most records, active means well fitted inhibition curve with a large enough effect; inconclusive means small, poorly fitted or top-dose-only effect; inactive means no such curve, though single readings can be large or run the other way. The full list was thinned out, with actives kept by preference. A structure can be active in one record and inactive in another. Potency means the concentration at half of the fitted maximal effect."}
{"target": "Histone-lysine N-methyltransferase EHMT2 (Homo sapiens) (UniProt Q96KQ7)", "sequence (Q96KQ7 913-1193 limits assumed)": "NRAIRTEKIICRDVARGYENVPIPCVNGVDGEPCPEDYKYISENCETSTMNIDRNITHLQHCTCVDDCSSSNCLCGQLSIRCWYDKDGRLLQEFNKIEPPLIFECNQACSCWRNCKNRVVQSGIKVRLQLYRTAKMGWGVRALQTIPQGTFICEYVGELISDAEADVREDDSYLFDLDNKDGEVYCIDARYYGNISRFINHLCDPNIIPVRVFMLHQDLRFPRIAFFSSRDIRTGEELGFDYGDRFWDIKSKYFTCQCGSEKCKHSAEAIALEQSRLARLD", "experiment": "qHTS Assay for Inhibitors of Histone Lysine Methyltransferase G9a; further: nearly all actives have a fitted effect of over 75% in size", "details": "G9a H3K9 monomethylation, AlphaScreen, 2 h; series mostly up to 59 µM", "how_it_was_run": "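Readings reflect AlphaScreen signal from monomethyl-H3K9 antibody detection. HMT at 20 nM; substrate b-H3K9 500 nM; cofactor SAM 20 uM; 2 h RT reaction; compounds tested as titrations in qHTS with 15 min preincubation.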"}
{"smiles": "CCCCn1c(N)c(N(CC(C)C)C(=O)c2ccc(Br)o2)c(=O)[nH]c1=O", "Potency": "inactive"}
{"smiles": "COc1cccc(N2CC(NS(=O)(=O)c3cccs3)CC2=O)c1", "note": "(configuration not stated)", "Potency": "inactive"}
{"smiles": "CSc1ccccc1OCc1cc(C(=O)N2C[C@H]3CC[C@H]2C3)no1", "Potency": "inactive"}
{"smiles": "CCC1=NN2C(=N)/C(=C/c3cc(C)n(-c4ccccc4)c3C)C(=O)N=C2S1", "Potency": "inactive"}
{"smiles": "CCOc1ccc(NC(=O)CN(C)C(=O)Cn2c(=O)cnc3ccccc32)cc1OCC", "Potency": "inactive"}
{"smiles": "COc1cc(/C=N/n2c(C)n[nH]c2=S)ccc1OCc1ccccc1", "Potency": "2.24 µM (active)"}
{"smiles": "CC1CCCCC1NC(=O)c1cn(C)c2ccc(S(=O)(=O)N3CCOCC3)cc2c1=O", "note": "(configuration not stated)", "Potency": "inactive"}
{"smiles": "O=[N+]([O-])c1ccc(N2CCN(c3ccc(O)cc3)CC2)c(Cl)c1", "Potency": "3.16 µM (active)"}
{"smiles": "S=c1[nH]c(-c2cccs2)cn1-c1ccccc1", "Potency": "2.51 µM (active)"}
{"smiles": "COc1ccc(C(=O)C2CCCN(Cc3ccc4nonc4c3)C2)c(C)c1", "note": "(configuration not stated)", "Potency": "inactive"}
{"smiles": "O=C(/C=C/c1ccccc1)c1ccccc1O", "Potency": "44.7 µM (active)"}
{"smiles": "COc1ccc(Nc2ncc3c(n2)CCN(C(=O)OC(C)(C)C)C3)cc1", "Potency": "inactive"}
{"smiles": "CC(C)OCCCNc1nc2c(c(=O)n(Cc3ccccc3F)c(=O)n2C)n1C", "Potency": "22.4 µM (active)"}
{"smiles": "Clc1ccc(CSc2nncn3c2cc2occc23)cc1", "Potency": "12.6 µM (active)"}
{"smiles": "Cc1ccc2cc(C#N)c(NCCNC(=S)NCCCN3CCOCC3)nc2c1", "Potency": "39.8 µM (active)"}
{"smiles": "O=C(/C=C/c1ccccc1[N+](=O)[O-])OC1CCCCC1=O", "note": "(configuration not stated)", "Potency": "inactive"}
{"smiles": "Cc1ccc2nc(/C(C#N)=C\\c3ccc(OC(=O)c4cccs4)cc3)[nH]c2c1", "Potency": "inactive"}
{"smiles": "CCOC(=O)N1CCN(C(=O)Cn2cnc3ccccc3c2=O)CC1", "activity, negative = inhibition": "1.87% [at 12.7 µM] (inactive)"}
{"smiles": "CCC(=O)N1N=C(c2ccc(OC)cc2)CC1c1cn(-c2ccccc2)nc1-c1cccs1", "note": "(configuration not stated)", "Potency": "inactive"}
{"smiles": "Cc1cc(C)c(NC(=O)CS(=O)CC(=O)Nc2cccnc2)c(C)c1", "note": "(configuration not stated)", "Potency": "inactive"}
{"smiles": "CCN(C(=O)CSc1ncnc2sccc12)c1c(N)n(Cc2ccccc2)c(=O)[nH]c1=O", "Potency": "inactive"}
{"smiles": "O=S(=O)(NCC1OCCc2ccccc21)c1ccccc1", "note": "(configuration not stated)", "activity, negative = inhibition": "-24.8% [at 2.33 µM] (inactive)"}
{"smiles": "Cc1ccc(NC(=O)N2CCC(c3nc4c(nnn4Cc4c(F)cccc4Cl)c(=O)[nH]3)CC2)cc1", "Potency": "inactive"}
{"smiles": "CCOC(=O)[C@H]1[C@H]2COc3cc(OC)ccc3[C@@H]2N2C(=O)N(c3ccc(Br)cc3)C(=O)[C@@]12C", "Potency": "inactive"}
{"smiles": "COc1ccc(C2=NS(=O)(=O)N(C)C(C(=O)NC(C)c3ccccc3)=C2)cc1", "note": "(configuration not stated)", "Potency": "inactive and 14.1 µM (active)"}
{"smiles": "O=C(c1ccncc1)N1CCN(S(=O)(=O)c2cccc([N+](=O)[O-])c2)CC1", "Potency": "inactive"}
{"smiles": "CCc1nc2c(cnn2-c2ccc(C)cc2)c(=O)n1-c1ccc(C)cc1", "Potency": "inactive"}
{"smiles": "O=C(OCC(=O)N1CCCCCC1)c1cnc(Cl)c(Cl)c1", "Potency": "inactive"}
{"smiles": "O=C(CSc1nc(=O)n2ccccc2n1)Nc1ccc2c(c1)OCCO2", "Potency": "inactive"}
{"smiles": "Cc1ccc(S(=O)(=O)NNC(=O)/C=C/c2cccc(F)c2)cc1", "Potency": "inactive"}
{"smiles": "COCc1cc(=O)oc2cc(NS(=O)(=O)c3ccc(C)cc3)ccc12", "Potency": "inactive"}
{"smiles": "O=c1c2ccccc2ccc2ccc(P(=O)(O)O)cc12", "activity, negative = inhibition": "2.62% [at 0.501 µM] (inactive)"}
{"smiles": "COc1ccc(-c2nonc2NC(=O)c2oc3ccc(F)cc3c2C)cc1OC", "Potency": "inactive"}
{"smiles": "COC(=O)c1[nH]c2ccccc2c1NC(=O)CN1CCCc2ccccc21", "Potency": "44.7 µM (active)"}
{"smiles": "O=C(COc1cccc2c1CCNC2=O)NC1CCCCC1", "activity, negative = inhibition": "8.64% [at 0.501 µM] (inactive)"}
{"smiles": "Cc1cc(C)c2c(-c3ccc(F)cc3)c(C#N)c(=O)n(C)c2n1", "activity, negative = inhibition": "-7.15% [at 102 µM] (inactive)"}
{"smiles": "CCn1cc(C(=O)N2CC(C)CC(C)C2)c(=O)c2cc(S(=O)(=O)N3CCCC3)ccc21", "note": "(configuration not stated)", "Potency": "inactive"}
{"smiles": "O=C(Nc1ccc(-c2csc(Nc3cccc(C(F)(F)F)c3)n2)cc1)c1cccc(C(F)(F)F)c1", "activity, negative = inhibition": "-6.74% [at 12.7 µM] (inactive)"}
{"smiles": "O=C(CN1CCN(c2ccc(O)cc2)CC1)Nc1cc(S(=O)(=O)N2CCOCC2)ccc1Cl", "Potency": "3.16 µM (active)"}
{"smiles": "CCN(CC(=O)Nc1ccc(OC)cc1)C(=O)CSCc1ccc(C)cc1", "activity, negative = inhibition": "-8.18% [at 12.7 µM] (inactive)"}
{"smiles": "Cc1ccccc1-c1n[nH]c(=S)n1/N=C/c1ccc(-c2ccccc2Br)o1", "Potency": "12.6 µM (active)"}
{"smiles": "N#Cc1nc(/C=C/c2ccc(F)cc2)oc1NC1CCCCC1", "Potency": "inactive"}
{"smiles": "Oc1ccc(-n2nnnc2SCc2c(F)cccc2Cl)cc1", "Potency": "inactive"}
{"smiles": "O=C(c1ccc2c(c1)N(Cc1ccccc1)C(=O)c1ccccc1S2(=O)=O)N1CCC(Cc2ccccc2)CC1", "Potency": "inactive"}
{"smiles": "CCN1CCN(c2nc(Nc3cc(OC)ccc3OC)nc(Nc3cc(OC)ccc3OC)n2)CC1", "Potency": "inactive"}
{"smiles": "COc1ccc(-c2nnc(SCc3cccnc3)o2)cc1", "Potency": "inactive"}
{"smiles": "O=C(CCc1nnc2ccc(NCc3ccco3)nn12)Nc1cc(F)ccc1F", "activity, negative = inhibition": "-3.92% [at 102 µM] (inactive)"}
{"smiles": "O=C(Cn1nc(Cc2cccnc2)c2ccccc2c1=O)N1CCN(c2ccccc2F)CC1", "Potency": "inactive"}
{"smiles": "CCOc1cc(C(=O)O)ccc1OCCOc1ccccc1", "Potency": "inactive"}
{"smiles": "Cc1ccc(OCCCCN2CCCCC2)c(Br)c1", "Potency": "11.2 µM (active)"}
{"smiles": "CCCCN(C(=O)CCNC(=O)NC12CC3CC(CC(C3)C1)C2)c1c(N)n(CCCC)c(=O)[nH]c1=O", "activity, negative = inhibition": "-3.13% [at 0.501 µM] (inactive)"}
{"smiles": "CCOC(=O)c1cc(Sc2ccccc2N)cc(C(=O)OCC)n1", "Potency": "inactive"}
{"smiles": "CC(=O)c1ccc(NC(=O)C(C)NCc2ccc(Cl)cc2)cc1", "note": "(configuration not stated)", "Potency": "inactive"}
{"smiles": "CC(Sc1nn(-c2ccc(Cl)cc2)c(=S)s1)C(=O)NCC1CCCO1", "note": "(configuration not stated)", "Potency": "inactive"}
{"smiles": "COc1ccccc1N1CCN(c2ccc(=O)n(CC(=O)NCc3ccc(OC(C)C)cc3)n2)CC1", "Potency": "inactive"}
{"smiles": "O=C(NCCNc1ccccc1[N+](=O)[O-])c1ccccc1F", "Potency": "inactive"}
{"smiles": "N#Cc1c(-c2ccccc2)c(-c2ccccc2)n[nH]c1=O", "activity, negative = inhibition": "1.71% [at 102 µM] (inactive)"}
{"smiles": "Cc1c(Cl)cnc(NC(=O)COC(=O)c2ccc(S(=O)(=O)NCc3ccco3)cc2)c1Cl", "Potency": "44.7 µM (active)"}
{"smiles": "Cc1ccc(S(=O)(=O)NCCC(=O)NC2CCN(Cc3ccccc3)CC2)cc1", "Potency": "inactive"}
{"smiles": "CCc1ccccc1S(=O)(=O)Cc1ccc(C(=O)NCCc2ccccc2)o1", "Potency": "inactive"}
{"smiles": "CCN(C(=O)CSc1nc(N)cc(=O)[nH]1)C1CCS(=O)(=O)C1", "note": "(configuration not stated)", "activity, negative = inhibition": "6.8% [at 12.7 µM] (inactive)"}
{"smiles": "Cc1ccc2c(c1)c1ncn(Cc3ccc(F)cc3)c(=O)c1n2C", "Potency": "inactive"}
{"smiles": "COc1ccc(C2=NN(C(=O)c3ccccc3C(=O)O)C(c3ccccc3O)C2)cc1", "note": "(configuration not stated)", "Potency": "inactive"}
{"smiles": "Cc1ccc(S(=O)(=O)N2CCC(C(=O)NCC3CCCO3)CC2)cc1", "note": "(configuration not stated)", "Potency": "inactive"}
{"smiles": "OC(COc1ccc(Br)cc1)CN1CCCC1", "note": "(configuration not stated)", "Potency": "inactive"}
{"smiles": "Cc1ccnc(NC(=O)CNC(=O)c2ccccc2)c1", "Potency": "inactive"}
{"smiles": "Cc1ccc(OCCn2c(CNc3ccccc3C)nc3ccccc32)cc1", "Potency": "inactive"}
{"smiles": "O=C(Cc1cc(=O)[nH][nH]1)N/N=C/c1ccccc1[N+](=O)[O-]", "Potency": "inactive"}
{"smiles": "O=C(Nc1ccc(Oc2ccccc2)cc1)C1CCN(S(=O)(=O)c2ccc(Cl)cc2)CC1", "Potency": "inactive"}
{"smiles": "N/C(=N\\OC(=O)N1c2ccccc2Sc2ccccc21)c1ccc(Br)cc1", "Potency": "50.1 µM (active)"}
{"smiles": "CN(CC(=O)NCc1ccncc1)S(=O)(=O)c1ccc(Br)cc1", "activity, negative = inhibition": "9.67% [at 102 µM] (inactive)"}
{"smiles": "C/C(=N\\NC(=S)NCc1ccccc1)c1ccc(Cl)cc1", "Potency": "inactive"}
{"smiles": "O=C(c1ccccc1F)N1CCN(S(=O)(=O)c2ccc(Br)cc2)CC1", "Potency": "inactive"}
{"smiles": "CCCS(=O)(=O)N1CCC(n2c(C(F)(F)F)nc3cccnc32)CC1", "Potency": "inactive"}
{"smiles": "CN(CC1CCCO1)S(=O)(=O)c1ccc(C(=O)Nc2ccc([N+](=O)[O-])cc2)cc1", "note": "(configuration not stated)", "Potency": "inactive"}
{"smiles": "CC(C)Oc1ccc(S(=O)(=O)N2CCOCC2)cc1NC(=O)C1CSC2(C)CCC(=O)N12", "note": "(configuration not stated)", "Potency": "44.7 µM (active)"}
{"smiles": "O=C(Nc1nc2ccccc2s1)c1ccc2c(c1)OCO2", "Potency": "inactive"}
{"smiles": "CCCNC(=O)c1ccc(N2CCC3(CC2)CC(c2cccc(Br)c2)=NO3)c(NC(=O)c2ccco2)c1", "activity, negative = inhibition": "7.48% [at 2.33 µM] (inactive)"}
{"smiles": "CCCN1CCN(C(=O)CCCNC(=O)c2ccc(Cl)cc2)CC1", "Potency": "inactive"}
{"smiles": "CN1CCN(S(=O)(=O)c2ccc(NC(=S)NC(=O)C3CC3)cc2)CC1", "Potency": "inactive"}
{"smiles": "COc1ccc(CSc2nnnn2-c2ccc(C(=O)O)cc2)cc1", "Potency": "inactive"}
{"smiles": "O=C(O)/C=C/c1cn(-c2ccccc2)nc1-c1cccs1", "Potency": "inactive"}
{"smiles": "COc1ccc(C(C)=O)cc1COC(=O)Cn1cnc2ccccc2c1=O", "Potency": "50.1 µM (active)"}
{"smiles": "Cc1cccc(NC(=O)c2nc(S(=O)(=O)Cc3ccccc3)ncc2Cl)c1", "Potency": "39.8 µM (active)"}
{"smiles": "O=C(COc1ccccc1[N+](=O)[O-])N/N=C/c1ccc[nH]1", "Potency": "inactive"}
{"smiles": "CCn1c(=O)n(CC)c2cc(N3CCCC3)c(NC(=O)c3ccccc3Br)cc21", "Potency": "44.7 µM (active)"}
{"smiles": "CCn1c(CNC(=O)c2ccco2)nnc1SCC(=O)Nc1cccc(F)c1", "activity, negative = inhibition": "11.1% [at 102 µM] (inactive)"}
{"smiles": "CCOc1ccc(CCNC(=O)c2cc3c(=O)n(C)c4ccccc4c3n2C)cc1", "Potency": "inactive"}
{"smiles": "O=C(COc1coc(CN2CCN(c3ccccc3)CC2)cc1=O)N1CCc2ccccc21", "Potency": "inactive"}
{"smiles": "CC(C)CN(C(=O)Cn1c(=O)cnc2ccccc21)C1CCS(=O)(=O)C1", "note": "(configuration not stated)", "Potency": "inactive"}
{"smiles": "O=C(c1ccc(Cl)c(S(=O)(=O)N2CCCCC2)c1)N1CCCCCC1", "Potency": "inactive"}
{"smiles": "COc1ccc(NC(=O)c2ccco2)cc1NC(=O)COc1ccc(C)c(C)c1", "Potency": "inactive"}
